Data: a collection of fitness landscapes (doi:10.1016/j.celrep.2020.107928)
In all, about 81,000 sequences were measured (“one-hybrid fitness for binding NBS DNA”: median about -0.1, highest 2% from about 0.36 on). For the sample, the highest values were picked, then their nearest neighbours and some sequences at random.

B1: Caulobacter ParB omega fusion; a variant is named by its letters at X, in order, B8GW30 (parent)
chain: MESVVVGEPGMSEGRRGLGRGLSALLGEVDAAPAQAPGEQLGGSREAPIEILQRNPDQPRRTFREEDLEDLSNSIREKGVLQPILVRPSPDTAGEYQIVAGERAWRAAQRAGLKTVPIMVRELDDLAVLEIGIIENVQRADLNVLEEALSYKVLMEKFERTQENIAQTIGKSXSHVANXMRLLXLPDEVQSYLVSGELTAXHARAIAAAADPVALAKQIIEGGLSVRETEALARKAPNLSAGKSKGGRPPRVKDTDTQALESDLSSVLGLDVSIDHRGSTGTLTITYATLEQLDDLCNRLTRGI

Variants of: B1
Assay: one-hybrid fitness for binding NBS DNA (the Noc-binding site; scaled: cognate 1, non-cognate 0); higher = stronger binding
Settings: with NBS DNA site
In short: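 Fitness here means the log change in variant-to-wild-type read ratio between plasmids sequenced before and after selection. That scale was set so cognate equals 1 and non-cognate equals 0. The selection was a bacterial one-hybrid screen of Caulobacter ParB libraries, four specificity codons randomised, in E. coli USO carrying a HIS3 reporter with the site 19 bp from the promoter, grown 48 hours at 37°C on M9-minus-histidine with 0.1 mM IPTG and 5 mM 3-AT.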

| Variant | one-hybrid fitness for binding NBS DNA |
| --- | --- |
| KFTC | ≤ 0.2 |
| SYMR | ≤ 0.2 |
| GWRK | ≤ 0.2 |
| FEGS | ≤ 0.2 |
| RYSD | ≤ 0.2 |
| RYNR | 0.519 |
| RYNH | 0.209 |
| RYSR | 0.452 |
| RYKG | ≤ 0.2 |
| RYKR | 0.744 |
| RYHH | ≤ 0.2 |
| RYVR | 0.269 |
| RYSP | ≤ 0.2 |
| RYHP | ≤ 0.2 |
| RYHR | 0.471 |
| RYDR | 0.207 |
| THIG | ≤ 0.2 |
| RYLR | 0.354 |
| RYGR | 0.432 |
| RYGP | ≤ 0.2 |
| RYRR | 0.726 |
| RYQR | 0.44 |
| RYGH | ≤ 0.2 |
| RYYR | 0.404 |

| Variant | one-hybrid fitness for binding NBS DNA |
| --- | --- |
| RYWR | 0.269 |
| RYQN | ≤ 0.2 |
| RYPR | ≤ 0.2 |
| RYQP | ≤ 0.2 |
| RYIR | 0.203 |
| QYAV | ≤ 0.2 |
| ENTF | ≤ 0.2 |
| ECNK | ≤ 0.2 |
| PSCV | ≤ 0.2 |
| ALDS | ≤ 0.2 |
| AKVC | ≤ 0.2 |
| RYCN | ≤ 0.2 |
| RYCR | 0.377 |
| RYAR | 0.43 |
| RYFR | 0.241 |
| RYAP | ≤ 0.2 |
| RYCD | ≤ 0.2 |
| REYM | ≤ 0.2 |
| RFAG | ≤ 0.2 |
| QMRK | 0.387 |
| QADK | ≤ 0.2 |
| QSRK | 0.376 |
| QSYK | ≤ 0.2 |
| QPRK | ≤ 0.2 |

| Variant | one-hybrid fitness for binding NBS DNA |
| --- | --- |
| QCYK | ≤ 0.2 |
| QLRK | 0.336 |
| QMDK | ≤ 0.2 |
| QARK | 0.37 |
| QCRK | 0.478 |
| QAYK | ≤ 0.2 |
| QMYK | ≤ 0.2 |
| GVLR | ≤ 0.2 |
| WSLR | ≤ 0.2 |
| LIRR | ≤ 0.2 |
| KRDL | ≤ 0.2 |
| YEVL | ≤ 0.2 |
| QTDK | ≤ 0.2 |
| QKNK | ≤ 0.2 |
| QTYK | ≤ 0.2 |
| QKRK | 0.429 |
| QKDK | ≤ 0.2 |
| QTRK | 0.546 |
| YNVR | ≤ 0.2 |
| VWSR | ≤ 0.2 |
| HGEV | ≤ 0.2 |
| TVPQ | ≤ 0.2 |
| FGYR | ≤ 0.2 |
| CGVE | ≤ 0.2 |

| Variant | one-hybrid fitness for binding NBS DNA |
| --- | --- |
| FGFR | ≤ 0.2 |
| CGAE | 0.595 |
| CGFR | ≤ 0.2 |
| CGAR | 0.441 |
| FGAR | 0.385 |
| NGAE | ≤ 0.2 |
| CGYR | ≤ 0.2 |
| ITGA | ≤ 0.2 |
| QREE | ≤ 0.2 |
| CKNS | ≤ 0.2 |
| ATHI | ≤ 0.2 |
| YEAF | ≤ 0.2 |
| WRNM | ≤ 0.2 |
| TRHT | 0.364 |
| LQMW | ≤ 0.2 |
| YQHT | ≤ 0.2 |
| QSGP | ≤ 0.2 |
| QCGR | 0.764 |
| QSGH | ≤ 0.2 |
| QIGS | 0.295 |
| QTGR | 0.813 |
| QTGM | 0.3 |
| QTGG | 0.204 |
| QPGR | ≤ 0.2 |

| Variant | one-hybrid fitness for binding NBS DNA |
| --- | --- |
| QIGD | ≤ 0.2 |
| QSGR | 0.547 |
| QGGR | ≤ 0.2 |
| QIGR | 0.437 |
| LCEP | ≤ 0.2 |
| GKTT | ≤ 0.2 |
| LKMC | ≤ 0.2 |
| WIPG | ≤ 0.2 |
| IPHT | ≤ 0.2 |
| YLLF | ≤ 0.2 |
| SHQN | ≤ 0.2 |
| LRKG | ≤ 0.2 |
| QQKL | 0.327 |
| QQKE | 0.335 |
| QQVD | ≤ 0.2 |
| QQKR | 1.1 |
| QQVH | ≤ 0.2 |
| QQVR | 0.491 |
| AGDY | ≤ 0.2 |
| GMLG | ≤ 0.2 |
| RCVE | ≤ 0.2 |
| YVKV | ≤ 0.2 |
| QRWN | ≤ 0.2 |
| QRRP | 0.359 |

| Variant | one-hybrid fitness for binding NBS DNA |
| --- | --- |
| QRRS | 0.787 |
| QRRD | 0.356 |
| QRWP | ≤ 0.2 |
| QRYS | 0.646 |
| QRYD | 0.222 |
| QRYP | ≤ 0.2 |
| QRRN | 0.547 |
| QRWS | 0.54 |
| QRYN | 0.319 |
| NAHV | ≤ 0.2 |
| FSNM | ≤ 0.2 |
| SRRP | ≤ 0.2 |
| THHR | ≤ 0.2 |
| VCSD | ≤ 0.2 |
| WQLA | ≤ 0.2 |
| RTRG | 0.215 |
| CCQR | ≤ 0.2 |
| CVKA | ≤ 0.2 |
| MAIS | ≤ 0.2 |
| NATF | ≤ 0.2 |
| MAFC | ≤ 0.2 |
| ECWS | ≤ 0.2 |
| QCES | 0.301 |
| QRES | 0.469 |

| Variant | one-hybrid fitness for binding NBS DNA |
| --- | --- |
| QREN | ≤ 0.2 |
| PSVG | ≤ 0.2 |
| QLCT | 0.345 |
| QPCT | ≤ 0.2 |
| QHCT | 0.294 |
| QTCH | 0.319 |
| QTCT | 0.571 |
| QICT | 0.266 |
| QSCT | 0.386 |
| QTCD | ≤ 0.2 |
| QCCT | 0.521 |
| SKPI | ≤ 0.2 |
| DYFM | ≤ 0.2 |
| LNNN | ≤ 0.2 |
| EHQL | ≤ 0.2 |
| GRLL | ≤ 0.2 |
| SFYC | ≤ 0.2 |
| IRNN | ≤ 0.2 |
| MQRC | ≤ 0.2 |
| NLPG | ≤ 0.2 |
| QKVS | 0.32 |
| QKKF | 0.294 |
| QKVR | 0.423 |
| QKKR | 1 |

| Variant | one-hybrid fitness for binding NBS DNA |
| --- | --- |
| DKKR | ≤ 0.2 |
| QKVN | ≤ 0.2 |
| NTIC | ≤ 0.2 |
| EQRE | ≤ 0.2 |
| TGAR | ≤ 0.2 |
| GMCV | ≤ 0.2 |
| RPHS | ≤ 0.2 |
| RLHS | 0.462 |
| RMHS | 0.486 |
| RLHH | ≤ 0.2 |
| RSHH | ≤ 0.2 |
| RCHS | 0.577 |
| RSHP | ≤ 0.2 |
| RSHS | 0.47 |
| RLHP | ≤ 0.2 |
| RFHS | 0.275 |
| RMHD | ≤ 0.2 |
| RMHN | ≤ 0.2 |
| CMKS | ≤ 0.2 |
| HSMS | ≤ 0.2 |
| YEDC | ≤ 0.2 |
| VNHL | ≤ 0.2 |
| HDMN | ≤ 0.2 |
| VQAT | ≤ 0.2 |

| Variant | one-hybrid fitness for binding NBS DNA |
| --- | --- |
| RKHD | ≤ 0.2 |
| RAHS | 0.482 |
| RAHN | ≤ 0.2 |
| RKHN | ≤ 0.2 |
| RKHS | 0.624 |
| RAHD | ≤ 0.2 |
| FLVC | ≤ 0.2 |
| LRGC | ≤ 0.2 |
| IPDS | ≤ 0.2 |
| QPHR | ≤ 0.2 |
| QTHM | 0.296 |
| QSHR | 0.578 |
| QSHD | ≤ 0.2 |
| QIHD | ≤ 0.2 |
| QSHP | ≤ 0.2 |
| QWHR | 0.288 |
| QTHR | 0.877 |
| QCHR | 0.742 |
| QIHR | 0.493 |
| QTHK | 0.293 |
| QIHC | ≤ 0.2 |
| QLFV | ≤ 0.2 |
| PASW | ≤ 0.2 |
| QHPW | ≤ 0.2 |

| Variant | one-hybrid fitness for binding NBS DNA |
| --- | --- |
| TKDT | ≤ 0.2 |
| KAAR | ≤ 0.2 |
| VHKI | ≤ 0.2 |
| VRNY | ≤ 0.2 |
| SPES | ≤ 0.2 |
| PIPY | ≤ 0.2 |
| DLRT | ≤ 0.2 |
| HALK | ≤ 0.2 |
| LKPH | ≤ 0.2 |
| ECKC | ≤ 0.2 |
| PADW | ≤ 0.2 |
| EYHR | ≤ 0.2 |
| CRTW | ≤ 0.2 |
| QAIT | 0.291 |
| QTPH | ≤ 0.2 |
| QTPP | ≤ 0.2 |
| QCPT | 0.382 |
| QPPT | ≤ 0.2 |
| QTPT | 0.418 |
| QSPT | 0.276 |
| QLIT | 0.287 |
| QTIT | 0.522 |
| RCQW | ≤ 0.2 |
| IHRR | ≤ 0.2 |

| Variant | one-hybrid fitness for binding NBS DNA |
| --- | --- |
| DHKR | ≤ 0.2 |
| QHVR | 0.379 |
| NHKR | 0.202 |
| QHVS | 0.221 |
| QHVP | ≤ 0.2 |
| QHKR | 1.03 |
| LTLF | ≤ 0.2 |
| YIRF | ≤ 0.2 |
| KAST | ≤ 0.2 |
| GTAV | ≤ 0.2 |
| KTYR | ≤ 0.2 |
| KKYR | ≤ 0.2 |
| KKDR | ≤ 0.2 |
| KMYR | ≤ 0.2 |
| KTDR | ≤ 0.2 |
| KTRR | 0.541 |
| DCRR | 0.416 |
| KKRR | 0.47 |
| DPRR | ≤ 0.2 |
| KMDR | ≤ 0.2 |
| DSRR | ≤ 0.2 |
| KMRR | 0.398 |
| QEHI | ≤ 0.2 |
| GLEC | ≤ 0.2 |

| Variant | one-hybrid fitness for binding NBS DNA |
| --- | --- |
| KISR | ≤ 0.2 |
| NLTF | ≤ 0.2 |
| IPIE | ≤ 0.2 |
| AYRA | ≤ 0.2 |
| LADD | ≤ 0.2 |
| DHMR | ≤ 0.2 |
| RSEM | ≤ 0.2 |
| KIPV | ≤ 0.2 |
| AVRD | ≤ 0.2 |
| ISPK | ≤ 0.2 |
| CECG | ≤ 0.2 |
| HLGA | ≤ 0.2 |
| KHRR | 0.367 |
| KHQR | ≤ 0.2 |
| KPRR | ≤ 0.2 |
| KCRR | 0.46 |
| NQRR | ≤ 0.2 |
| KHYR | ≤ 0.2 |
| KQRR | 0.416 |
| KSRR | 0.343 |
| KQYR | ≤ 0.2 |
| PLRA | ≤ 0.2 |
| YGEG | ≤ 0.2 |
| NPWT | ≤ 0.2 |

| Variant | one-hybrid fitness for binding NBS DNA |
| --- | --- |
| YGMG | ≤ 0.2 |
| ETAK | ≤ 0.2 |
| RFQF | ≤ 0.2 |
| NMWY | ≤ 0.2 |
| NYHG | ≤ 0.2 |
| ANWC | ≤ 0.2 |
| AQQE | ≤ 0.2 |
| RMKS | 0.598 |
| RMKN | ≤ 0.2 |
| RCKH | 0.403 |
| RMKD | ≤ 0.2 |
| RMVS | 0.29 |
| RSKH | 0.357 |
| RMKH | 0.402 |
| RPKH | ≤ 0.2 |
| RMKP | ≤ 0.2 |
| CHSP | ≤ 0.2 |
| DPDC | ≤ 0.2 |
